Assay results reported in the supplement of paper PMC10849652.
Of roughly 7,900 targets only a part is listed; those with a hit were picked by preference. About 0.6% of all pairs of compound and target were hits.

How the values were obtained:
Test in all cases: log2 fold change, soluble protein after heating vs DMSO (PISA); higher = thermal stabilisation; K562 cells, 10 uM, 30 min; active = over 0.2 and 3.5 SD of the protein, either way, in both replicates (recomputed)
[1] = compound: C1=CC=C(C=C1)[C@H](COC2=CC3=C(C=C2)NC(=O)N3)NC(=O)C4=CC=CN(C4=O)CC5=CC(=C(C=C5)F)F
How it was run: (§1)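 Soluble protein was quantified by TMTpro 16plex LC-MS/MS after channel sums were equalised. It was obtained as the supernatant after 21,000xg for 90 min from pooled aliquots of K562 cells (2×10^6 cells/mL, 10 μM compound, 30 min) heated for 3 min across 48°C-58°C and extracted in PBS with 0.5% NP-40 at 4°C. Thermal stability values are relative to control samples and come from duplicates. They are given as log2 fold changes.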

[2] = compound: CC1=C(SC2=C1C(=N[C@H](C3=NN=C(N32)C)CC(=O)N)C4=CC=C(C=C4)Cl)C
How it was run: as §1

[3] = compound: CC1=C2C(=CC=C1)N=C(N(C2=O)C3=CC=CC=C3C)CN4C=NC5=C(N=CN=C54)N
How it was run: as §1

[4] = compound: Cc1sc2c(c1C)C(c1ccc(Cl)cc1)=N[C@@H](CC(=O)OC(C)(C)C)c1nnc(C)n1-2
How it was run: as §1

[5] = compound: c1ccc([C@@H]2C[C@H]2NC2CCNCC2)cc1
How it was run: as §1

Measured: log2 fold change

PUF60 (UniProt Q9UHX1)
inactive: [1] 0.031 | [2] 0.033 | [3] 0.081 | [4] -0.036 | [5] 0.007

POLR2B (UniProt P30876)
inactive: [1] -0.028 | [2] 0.105 | [3] 0.047 | [4] 0.159 | [5] -0.053

QKI (UniProt Q96PU8)
inactive: [1] -0.016 | [2] 0.039 | [3] 0.105 | [4] -0.082 | [5] 0.01

PRKACB isoform 2 (UniProt P22694)
inactive: [1] -0.06 | [2] 0.021 | [3] 0.032 | [4] -0.038 | [5] 0.003

PPIL2 (UniProt Q13356)
inactive: [1] -0.028 | [2] 0.041 | [3] 0.098 | [4] -0.019 | [5] -0.011

PSMD9 (UniProt O00233)
inactive: [1] 0.014 | [2] 0.017 | [3] -0.004 | [4] 0.007 | [5] 0.016

PIKFYVE (UniProt Q9Y2I7)
Sequence of UniProt Q9Y2I7 (Q9Y2I7 whole entry, looked up): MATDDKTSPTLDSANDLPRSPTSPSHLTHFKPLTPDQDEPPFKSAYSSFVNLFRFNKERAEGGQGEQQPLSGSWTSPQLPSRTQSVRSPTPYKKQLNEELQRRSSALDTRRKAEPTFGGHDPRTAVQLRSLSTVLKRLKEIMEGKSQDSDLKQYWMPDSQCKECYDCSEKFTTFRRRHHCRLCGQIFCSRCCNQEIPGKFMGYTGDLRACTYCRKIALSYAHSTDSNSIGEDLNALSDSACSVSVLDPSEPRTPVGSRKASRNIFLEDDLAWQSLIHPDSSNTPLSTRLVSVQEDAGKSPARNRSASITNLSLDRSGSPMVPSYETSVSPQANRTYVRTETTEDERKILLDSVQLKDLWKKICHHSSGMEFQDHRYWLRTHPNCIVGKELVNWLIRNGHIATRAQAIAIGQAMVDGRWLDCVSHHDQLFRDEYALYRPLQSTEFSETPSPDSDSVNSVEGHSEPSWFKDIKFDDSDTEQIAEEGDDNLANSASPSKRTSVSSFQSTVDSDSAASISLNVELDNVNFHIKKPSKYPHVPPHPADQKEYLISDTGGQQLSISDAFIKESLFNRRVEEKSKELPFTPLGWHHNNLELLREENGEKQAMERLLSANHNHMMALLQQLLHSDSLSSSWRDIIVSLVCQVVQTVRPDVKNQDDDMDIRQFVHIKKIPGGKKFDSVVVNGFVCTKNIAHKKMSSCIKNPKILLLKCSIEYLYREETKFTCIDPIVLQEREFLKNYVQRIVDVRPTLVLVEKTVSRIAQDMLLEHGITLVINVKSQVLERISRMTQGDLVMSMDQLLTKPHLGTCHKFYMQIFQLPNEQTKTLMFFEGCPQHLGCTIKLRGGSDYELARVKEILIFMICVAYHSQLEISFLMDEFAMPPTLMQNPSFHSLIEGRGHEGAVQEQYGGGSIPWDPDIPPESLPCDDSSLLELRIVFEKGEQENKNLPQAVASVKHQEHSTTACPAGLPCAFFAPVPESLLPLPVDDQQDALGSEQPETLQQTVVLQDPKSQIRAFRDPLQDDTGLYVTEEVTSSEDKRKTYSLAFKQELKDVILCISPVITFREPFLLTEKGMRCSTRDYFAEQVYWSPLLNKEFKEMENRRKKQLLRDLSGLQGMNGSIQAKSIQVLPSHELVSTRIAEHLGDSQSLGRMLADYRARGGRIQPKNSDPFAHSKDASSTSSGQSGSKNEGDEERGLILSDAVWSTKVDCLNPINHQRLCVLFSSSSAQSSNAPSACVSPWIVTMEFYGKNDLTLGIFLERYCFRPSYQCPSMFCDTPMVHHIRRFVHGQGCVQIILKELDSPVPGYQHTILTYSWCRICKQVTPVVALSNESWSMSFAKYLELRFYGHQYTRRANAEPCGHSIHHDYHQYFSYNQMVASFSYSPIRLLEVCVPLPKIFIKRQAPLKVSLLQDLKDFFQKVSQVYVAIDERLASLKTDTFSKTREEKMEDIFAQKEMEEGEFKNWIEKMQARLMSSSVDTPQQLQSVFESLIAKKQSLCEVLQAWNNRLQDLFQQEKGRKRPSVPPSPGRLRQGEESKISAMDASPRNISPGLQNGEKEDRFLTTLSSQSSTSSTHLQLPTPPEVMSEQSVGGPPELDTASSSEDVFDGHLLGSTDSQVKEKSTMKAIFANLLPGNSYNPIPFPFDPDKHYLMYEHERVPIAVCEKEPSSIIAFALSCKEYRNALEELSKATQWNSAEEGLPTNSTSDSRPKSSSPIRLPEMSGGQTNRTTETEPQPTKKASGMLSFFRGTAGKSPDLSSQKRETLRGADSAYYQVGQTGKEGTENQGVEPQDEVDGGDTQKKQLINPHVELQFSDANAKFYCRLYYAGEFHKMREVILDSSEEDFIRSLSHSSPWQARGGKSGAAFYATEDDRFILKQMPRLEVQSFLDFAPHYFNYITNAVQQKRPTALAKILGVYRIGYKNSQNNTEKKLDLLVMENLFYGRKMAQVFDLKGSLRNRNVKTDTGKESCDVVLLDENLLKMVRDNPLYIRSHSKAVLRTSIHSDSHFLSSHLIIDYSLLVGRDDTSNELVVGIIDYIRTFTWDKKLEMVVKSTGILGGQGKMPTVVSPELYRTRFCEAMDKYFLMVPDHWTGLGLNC
inactive: [1] -0.077 | [2] 0.106 | [3] 0.111 | [4] 0.068 | [5] -0.009

PMPCB (UniProt O75439)
inactive: [1] 0.005 | [2] 0.111 | [3] 0.01 | [4] 0.012 | [5] -0.053

PNPLA4 (UniProt P41247)
inactive: [1] 0.068 | [2] 0.158 | [3] 0.042 | [4] 0.099 | [5] 0.178

PLIN2 (UniProt Q99541)
inactive: [1] -0.063 | [2] -0.006 | [3] 0.093 | [4] 0.004 | [5] 0.015

PDLIM7 (UniProt Q9NR12)
inactive: [1] -0.04 | [2] 0.044 | [3] 0.092 | [4] -0.023 | [5] -0.011

PRPF40A (UniProt O75400)
inactive: [1] -0.008 | [2] 0.016 | [3] 0.123 | [4] -0.022 | [5] 0.037

PTPA (UniProt A6PVN8)
inactive: [1] 0.011 | [2] 0.011 | [3] 0.001 | [4] -0.015 | [5] 0.148

PDE12 (UniProt Q6L8Q7)
inactive: [1] -0.003 | [2] 0.059 | [3] 0.12 | [4] -0.05 | [5] -0.094

PARL (UniProt Q9H300)
inactive: [1] 0.017 | [2] -0.017 | [3] 0.045 | [4] 0.028 | [5] 0.031

PRKCB isoform 2 (UniProt P05771)
inactive: [1] -0.034 | [2] 0.028 | [3] 0.053 | [4] 0.027 | [5] -0.008

PSME4 (UniProt Q14997)
inactive: [1] -0.041 | [2] 0.017 | [3] 0.017 | [4] -0.025 | [5] -0.048

POMK (UniProt Q9H5K3)
inactive: [1] 0.04 | [2] 0.027 | [3] -0.041 | [4] -0.067 | [5] -0.022

PRKCA (UniProt P17252)
inactive: [1] -0.035 | [2] 0.124 | [3] 0.14 | [4] 0.002 | [5] -0.038

PUM1 isoform 3 (UniProt Q14671)
Sequence of UniProt Q14671 (Q14671 whole entry, looked up): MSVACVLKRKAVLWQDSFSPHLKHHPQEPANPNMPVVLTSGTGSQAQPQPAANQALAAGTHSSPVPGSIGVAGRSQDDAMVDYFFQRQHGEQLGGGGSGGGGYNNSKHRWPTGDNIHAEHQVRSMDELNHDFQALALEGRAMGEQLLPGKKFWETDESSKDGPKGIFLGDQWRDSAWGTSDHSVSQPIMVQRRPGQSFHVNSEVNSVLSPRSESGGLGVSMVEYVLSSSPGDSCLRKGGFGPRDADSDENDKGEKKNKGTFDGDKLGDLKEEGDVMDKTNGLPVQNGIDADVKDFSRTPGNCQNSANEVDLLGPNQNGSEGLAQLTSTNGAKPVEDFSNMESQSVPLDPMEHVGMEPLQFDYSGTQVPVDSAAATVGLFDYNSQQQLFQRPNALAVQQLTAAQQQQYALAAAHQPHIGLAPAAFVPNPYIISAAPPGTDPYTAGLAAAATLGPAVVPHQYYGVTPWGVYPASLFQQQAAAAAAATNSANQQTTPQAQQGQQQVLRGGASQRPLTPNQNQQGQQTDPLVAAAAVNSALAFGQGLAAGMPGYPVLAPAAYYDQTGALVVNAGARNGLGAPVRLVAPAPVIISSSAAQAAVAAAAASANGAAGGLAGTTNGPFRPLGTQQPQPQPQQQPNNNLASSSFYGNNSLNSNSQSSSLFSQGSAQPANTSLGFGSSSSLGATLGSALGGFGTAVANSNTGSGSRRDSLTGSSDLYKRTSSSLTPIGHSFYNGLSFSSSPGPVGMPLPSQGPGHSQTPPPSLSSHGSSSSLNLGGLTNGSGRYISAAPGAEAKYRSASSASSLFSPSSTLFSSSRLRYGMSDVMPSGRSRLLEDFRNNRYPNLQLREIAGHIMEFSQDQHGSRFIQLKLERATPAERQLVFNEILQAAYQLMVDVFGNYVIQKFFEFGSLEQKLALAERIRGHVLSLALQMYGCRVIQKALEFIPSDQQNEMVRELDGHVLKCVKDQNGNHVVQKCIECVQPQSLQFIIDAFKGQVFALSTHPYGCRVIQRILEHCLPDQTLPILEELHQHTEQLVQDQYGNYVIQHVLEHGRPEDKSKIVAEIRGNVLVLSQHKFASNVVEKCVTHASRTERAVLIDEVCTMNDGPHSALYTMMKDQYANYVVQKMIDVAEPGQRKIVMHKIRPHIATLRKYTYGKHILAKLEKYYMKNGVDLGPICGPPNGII
inactive: [1] 0.004 | [2] -0.036 | [3] 0.056 | [4] 0.025 | [5] -0.049

PTPN23 (UniProt Q9H3S7)
inactive: [1] -0.038 | [2] 0.048 | [3] 0.054 | [4] 0 | [5] 0.038

PPP4R3B (UniProt Q5MIZ7)
inactive: [1] -0.014 | [2] 0.069 | [3] 0.134 | [4] 0.003 | [5] -0.005

PGGHG (UniProt Q32M88)
inactive: [1] -0.052 | [2] -0.09 | [3] -0.088 | [4] -0.084 | [5] 0.213

PIP4K2A (UniProt P48426)
Sequence of UniProt P48426 (P48426 whole entry, looked up): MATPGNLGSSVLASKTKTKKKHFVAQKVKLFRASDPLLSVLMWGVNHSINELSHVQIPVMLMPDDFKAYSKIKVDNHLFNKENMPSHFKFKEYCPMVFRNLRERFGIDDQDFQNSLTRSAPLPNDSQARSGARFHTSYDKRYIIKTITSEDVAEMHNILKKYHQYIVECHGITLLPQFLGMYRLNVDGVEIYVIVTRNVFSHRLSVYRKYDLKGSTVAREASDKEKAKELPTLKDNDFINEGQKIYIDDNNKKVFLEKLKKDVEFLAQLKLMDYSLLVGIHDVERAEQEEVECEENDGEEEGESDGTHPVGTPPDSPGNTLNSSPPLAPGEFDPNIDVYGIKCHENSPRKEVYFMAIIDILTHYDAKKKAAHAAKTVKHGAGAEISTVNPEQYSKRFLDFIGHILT
inactive: [1] -0.091 | [2] 0.032 | [3] 0.049 | [4] 0.033 | [5] -0.024

RAB11FIP1 (UniProt Q6WKZ4)
inactive: [1] 0.041 | [2] 0.071 | [3] 0.086 | [4] -0.006 | [5] 0.046

QRICH1 (UniProt Q2TAL8)
inactive: [1] -0.029 | [2] -0.148 | [3] 0 | [4] -0.02 | [5] -0.016

POLR3B (UniProt Q9NW08)
inactive: [1] -0.035 | [2] -0.02 | [3] 0.078 | [4] 0.04 | [5] -0.046

PRPF3 (UniProt O43395)
Sequence of UniProt O43395 (O43395 whole entry, looked up): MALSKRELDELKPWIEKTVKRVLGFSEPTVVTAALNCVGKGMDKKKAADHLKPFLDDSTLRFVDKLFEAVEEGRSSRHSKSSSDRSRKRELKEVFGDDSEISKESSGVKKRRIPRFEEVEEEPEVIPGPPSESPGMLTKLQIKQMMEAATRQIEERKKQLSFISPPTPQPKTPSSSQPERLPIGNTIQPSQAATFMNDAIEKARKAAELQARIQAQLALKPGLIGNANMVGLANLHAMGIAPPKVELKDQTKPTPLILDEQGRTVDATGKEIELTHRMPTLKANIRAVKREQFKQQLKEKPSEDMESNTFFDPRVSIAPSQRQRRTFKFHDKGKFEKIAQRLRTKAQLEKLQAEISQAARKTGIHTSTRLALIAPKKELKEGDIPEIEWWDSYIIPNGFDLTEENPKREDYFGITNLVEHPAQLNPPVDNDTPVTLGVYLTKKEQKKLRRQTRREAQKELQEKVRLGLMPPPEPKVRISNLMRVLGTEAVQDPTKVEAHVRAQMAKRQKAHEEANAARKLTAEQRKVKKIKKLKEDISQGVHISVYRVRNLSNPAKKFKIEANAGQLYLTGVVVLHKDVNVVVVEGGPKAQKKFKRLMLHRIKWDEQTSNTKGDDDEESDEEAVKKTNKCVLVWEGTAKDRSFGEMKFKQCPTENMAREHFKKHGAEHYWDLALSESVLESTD
inactive: [1] -0.09 | [2] -0.208 | [3] 0.08 | [4] -0.017 | [5] 0.115

PCLAF (UniProt Q15004)
inactive: [1] 0.055 | [2] -0.022 | [3] -0.045 | [4] 0.02 | [5] 0.07

PPP2R5A (UniProt Q15172)
inactive: [1] -0.036 | [2] 0.07 | [3] -0.006 | [4] -0.08 | [5] -0.08

PHLDB1 isoform 2 (UniProt Q86UU1)
inactive: [1] -0.006 | [2] 0.073 | [3] 0.081 | [4] 0.008 | [5] 0.002

PCBP2 (UniProt F8VRH0)
inactive: [1] -0.033 | [2] -0.18 | [3] -0.013 | [4] 0.085 | [5] 0.026

PSMC6 (UniProt P62333)
inactive: [1] 0.04 | [2] -0.087 | [3] -0.037 | [4] 0.017 | [5] 0.006

PMPCA (UniProt Q10713)
inactive: [1] -0.015 | [2] 0.121 | [3] 0.06 | [4] 0.018 | [5] -0.047

PTTG1 (UniProt O95997)
inactive: [1] -0.005 | [2] 0.003 | [3] 0.014 | [4] 0.004 | [5] 0.011

PHKA2 (UniProt P46019)
inactive: [1] -0.018 | [2] -0.003 | [3] 0.053 | [4] 0.023 | [5] 0.024

POLR2M (UniProt Q6EEV4)
inactive: [1] 0.092 | [2] 0.105 | [3] -0.002 | [4] -0.128 | [5] -0.107

PTTG1IP (UniProt P53801)
inactive: [1] 0.149 | [2] -0.055 | [3] -0.134 | [4] 0.04 | [5] 0.084

PRKCQ (UniProt Q04759)
inactive: [1] -0.064 | [2] 0.069 | [3] 0.104 | [4] 0.033 | [5] 0

PDCD4 (UniProt Q53EL6)
inactive: [1] -0.055 | [2] 0.002 | [3] 0.053 | [4] -0.167 | [5] -0.003

PSMB4 (UniProt P28070)
inactive: [1] 0.024 | [2] -0.037 | [3] -0.038 | [4] -0.009 | [5] 0.03

PRMT8 (UniProt Q9NR22)
inactive: [1] -0.002 | [2] 0.133 | [3] 0.046 | [4] -0.028 | [5] -0.015

PHAX (UniProt Q9H814)
inactive: [1] 0.014 | [2] -0.019 | [3] -0.015 | [4] -0.024 | [5] 0.022

POLR2E (UniProt P19388)
inactive: [1] -0.013 | [2] 0.094 | [3] -0.023 | [4] 0.054 | [5] -0.06

PSMD12 (UniProt O00232)
inactive: [1] 0.021 | [2] -0.063 | [3] -0.066 | [4] -0.045 | [5] -0.009

PRKCG (UniProt P05129)
inactive: [1] -0.216 | [2] -0.025 | [3] 0.033 | [4] -0.017 | [5] 0.077
